# From PubChem
# HCT116 PTEN-null – suppresses growth of cells with PTEN deletion | viability, % at 10 µM | 140,000 tested, 1.2% active | HCT116 PTEN-null viability, CellTiter-Glo, 60 h; hits give low values;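 active = viability at or below a set limit, 4 SD under the median of all tested compounds, cut at about 3.7% in these data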;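 note: PTEN knockout HCT116 line with beta catenin targeted HCT116 as companion control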
# p97 inhibitor – blocks human p97 ATPase activity; AID 1481; 220,000 tested, 0.42% active; inhibition, % at 8 µM; recombinant p97 ATPase, Kinase-Glo ATP luminescence, 3 h; P55072; in the data active = inhibition above about 15%
# ROMK primary – human ROMK K+ channel modulation, primary screen; P48048; Tet-inducible ROMK, thallium flux fluorescence; actives lie on both sides; B-score at 10 µM; 130,000 tested, 2% active; AID 1918;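 active = signal ratio slope over the read window, or its plate-corrected B-score, at least 3 SD from the plate mean, either direction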;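 note: B-score of the F/F0 ratio slope over 7 to 12 s after thallium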
# Target sequence (P48048 whole entry, looked up): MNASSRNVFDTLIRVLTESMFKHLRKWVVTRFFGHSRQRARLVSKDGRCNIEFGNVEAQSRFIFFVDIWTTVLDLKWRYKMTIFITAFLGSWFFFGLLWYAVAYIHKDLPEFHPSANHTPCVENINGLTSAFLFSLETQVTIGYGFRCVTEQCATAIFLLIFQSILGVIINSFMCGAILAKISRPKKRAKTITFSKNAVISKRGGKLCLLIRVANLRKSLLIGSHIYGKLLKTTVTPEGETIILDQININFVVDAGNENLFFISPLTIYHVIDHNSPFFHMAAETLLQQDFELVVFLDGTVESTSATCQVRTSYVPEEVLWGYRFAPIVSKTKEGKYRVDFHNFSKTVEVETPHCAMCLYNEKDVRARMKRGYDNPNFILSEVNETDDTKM
# L major viab – reduces viability of Leishmania major promastigotes; resazurin fluorescence viability; inhibition, % at 10 µM; 200,000 tested, 9% active; AID 1063; in the data active = inhibition above about 50%;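 note: promastigotes grown with compound for 44 hours at 28 °C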
# HCT116 bCat-KO – beta-catenin-lacking colon tumor cell growth suppression | HCT116 beta-catenin knockout viability, CellTiter-Glo, 60 h; hits give low values | viability, % at 10 µM | 140,000 tested, 1.5% active;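 active = viability at or under a set limit, the compound median less 4 SD, cut at about 6% in these data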
# INS promoter inh – TRM-6 insulin promoter activity inhibition; TRM-6 cells (human fetal islet line), insulin promoter-eGFP reporter, imaging; reporter expression induced with tamoxifen; inhibition, % at 2 µM; 130,000 tested, 0.9% active;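 active = inhibition above the mean plus 3 SD, with well images judged a real hit on visual review, cut at about 60% in these data, passing the limit was not always enough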
# A number is an active result; i = inactive; nt = no result given. Shown are actives, neighbours in structure and some others; about 10% of the full set was active somewhere.
SMILES,HCT116 PTEN-null,p97 inhibitor,ROMK primary,L major viab,HCT116 bCat-KO,INS promoter inh
Cc1ccc(NC(=O)CN(C)C(=O)COc2cccc3cccnc23)cc1,i,i,i,i,i,i
Cc1ccc(NC(=S)NC2CCN(Cc3ccccc3)CC2)c(C)c1,i,i,nt,91,i,i
COc1ccc(C(c2nnnn2C2CCCCC2)N2CCN(c3ccc(OC)cc3)CC2)cc1 (centres undefined),i,i,i,89,i,nt
COc1ccc(CC(=O)NNC(=O)CSc2nnc(C)n2-c2ccccc2)cc1,i,i,i,i,i,i
O=C(c1ccc(Cl)cc1)N1CCN(c2ccnc3cc(Cl)ccc23)CC1,nt,i,i,66,nt,i
Cc1ccc2c(c1)N(C(=O)c1ccco1)C(C)(C)c1ssc(=S)c1-2,i,i,i,98,i,i
CC(C)N(Cc1ccccc1)C(=S)NC(=O)C1(C)CC1(Cl)Cl (centres undefined),nt,i,5.1,i,nt,i
O=C(COC(=O)CCc1ccc(S(=O)(=O)N2CCOCC2)cc1)NC1CCCCCC1,i,i,i,i,i,i
COc1cccc(CNC(=O)C2CCCN(S(=O)(=O)c3cnc[nH]3)C2)c1 (centres undefined),i,i,nt,i,i,nt
Cc1cc(C)n(-c2cccc3cccnc23)n1,i,i,i,i,i,i
O=S(=O)(c1ccc(-c2csc(=Nc3ccccc3)n2CCCN2CCOCC2)cc1)N1CCOCC1,i,i,nt,94,i,i
CCOC(=O)N1CCC(N2Cc3cccc(C(=O)NCc4ccccc4OC)c3C2=O)CC1,i,i,nt,i,i,nt
C[C@H](NC(=O)c1ccccc1)C(=O)Nc1nc(-c2ccccn2)cs1,nt,i,i,i,nt,i
O=C(Nc1ccc(N2CCCC2)cc1)C(Cl)c1ccccc1 (centres undefined),i,i,nt,98.9,i,i
O=C(CC1SC(=O)NC1=O)Oc1ccc(/C=N/NC(=O)c2ccccc2O)cc1 (centres undefined),nt,i,i,nt,nt,nt
O=C(C#Cc1ccccc1)c1cccc([N+](=O)[O-])c1,2.1,15,nt,i,2.4,i
Cc1cc(/C=C(\C#N)C(=O)OCC(=O)Nc2ccc(OC(F)F)cc2)c(C)n1CC(C)C,i,i,i,i,i,i
Cc1ccc(C)n1CCN1CCN(C(=O)CC#N)CC1,nt,i,i,i,nt,nt
CC(=O)C(/C=N/c1cc(-c2ccc(C)cc2)nn1-c1ccccc1)=C(\C)O,i,i,i,64,i,i
CCC(C)n1c(=S)[nH]c2c(sc3ccc([N+](=O)[O-])cc32)c1=O (centres undefined),i,i,5.34,i,i,i
CCCN1CCN(C(=O)CCCn2c(C)c3cnn(-c4ccccc4)c(=O)c3c2C)CC1,i,nt,nt,85,i,nt
O=C(CC(c1ccccc1)c1cc(Br)ccc1O)NCc1ccco1 (centres undefined),i,i,i,99,i,i
CN(C)S(=O)(=O)c1cccc(NC(=O)CNCC2CCCCC2)c1,nt,i,i,84,nt,i
CCOC(=O)c1c(NC(=O)Cn2nc(C(F)F)cc2C(F)F)sc(C)c1C,i,i,nt,i,i,i
COC(=O)c1ccc(SCC(=O)N2CCC(C)CC2)c([N+](=O)[O-])c1,i,i,i,64,i,i
SMILES,HCT116 PTEN-null,p97 inhibitor,ROMK primary,L major viab,HCT116 bCat-KO,INS promoter inh
COc1cccc(NC(=O)CSc2nnc(Cc3cccs3)n2-c2ccc(C)cc2)c1,i,i,nt,i,i,i
Cc1cccc(NC(=S)NC(=O)C(c2ccccc2)c2ccccc2)n1,nt,i,nt,i,nt,72
COCCNC(=S)Nc1cc(OC)c(OC)cc1C#N,nt,i,i,i,nt,nt
C(=C\c1nc2ccccc2[nH]1)/c1ccccc1,i,i,nt,i,i,93
Cc1c2c(nc3ccccc13)CCC(C(C)(C)C)C2 (centres undefined),nt,i,i,i,nt,i
COc1cccc(C(=O)N2CCN(C3CCC(c4ccccc4)CC3)CC2)c1 (centres undefined),i,i,nt,89,i,nt
CC(C)OCCCNC(=O)C1CCC(CNS(=O)(=O)c2ccc(Cl)cc2)CC1 (centres undefined),i,i,i,i,i,i
C[N+](C)(C)CCOP(=O)(O)OP(=O)([O-])OC[C@H]1O[C@@H](n2ccc(N)nc2=O)[C@H](O)[C@@H]1O,i,i,nt,i,i,i
Cc1ccc(C(=O)NC(=O)CSc2ncccc2C(=O)O)cc1,nt,i,i,i,nt,nt
COC(=O)c1ccccc1NC(=S)N(Cc1ccc2c(c1)OCO2)Cc1cc2cc(C)ccc2[nH]c1=O,i,i,i,99,i,i
O=C(O)CC1NCCc2ccccc21 (centres undefined),nt,i,nt,nt,nt,nt
Cc1cc(N/C=C(\C#N)S(=O)(=O)c2ccccc2Cl)nc(C)n1,nt,i,nt,nt,nt,nt
CNC1=C(N(C(C)=O)c2ccc(Br)cc2)C(=O)c2ccccc2C1=O,1.4,i,i,99.2,1.3,nt
N#Cc1ccccc1Sc1ccccc1C(=O)Nc1ccccc1,i,i,nt,i,i,i
CCOc1cc(/C=N/O)ccc1OCc1ccc(C)cc1,i,i,i,60.6,i,i
Cc1ccc(NC(=O)C(=O)NCCCN2CCOCC2)c(C)c1,nt,i,i,nt,nt,nt
O=C(COC(=O)CNC(=O)c1ccc(Cl)cc1Cl)Nc1ccc(N2CCOCC2)cc1,nt,i,i,i,nt,nt
CC1CCCCN1C(=S)Nc1ccc2nc3n(c(=O)c2c1)CCCCC3 (centres undefined),i,i,nt,58.7,i,i
CCOc1ccc(C2NC(=O)C(C#N)=C(S)N2c2ccc(OC)cc2)cc1OC (centres undefined),i,i,nt,i,i,80.0
Cc1cc(C(=S)N2CCOCC2)c(C)n1-c1ccc(Cl)cc1,i,i,nt,i,i,i
CCc1ccccc1NC(=O)Cn1c(=O)n(-c2ccc(CC(=O)NCC3CCCO3)cc2)c(=O)c2ccccc21 (centres undefined),nt,i,i,i,nt,i
CCOc1ccc(NC(=O)CN2CCN(C3c4ccccc4-c4ccccc43)CC2)cc1,i,i,nt,90,i,i
COCC(=O)n1nc(-c2ccccc2)nc1NCc1ccccc1,nt,i,nt,i,nt,nt
CSc1ccc(CN(C)CC(=O)Nc2cccc(Br)c2)cc1,i,i,nt,i,i,nt
O=C(c1cnn2c(C(F)(F)F)cc(-c3ccc4c(c3)OCO4)nc12)N1CCCC1,i,i,i,77,i,i
SMILES,HCT116 PTEN-null,p97 inhibitor,ROMK primary,L major viab,HCT116 bCat-KO,INS promoter inh
Nc1ncnc2nc(SCCOc3ccc(Cl)cc3)[nH]c12,i,i,nt,55,i,i
COC(=O)c1cc2c(-c3ccccc3)cc3ccccn3c-2c1C(=O)OC,i,i,i,88,i,i
Nc1ccc2c(c1)OC1(CCCC1)O2,nt,i,i,i,nt,nt
Cc1c(NS(=O)(=O)c2cccs2)cccc1-c1nc2cccnc2s1,nt,i,nt,nt,nt,nt
COC1=C/C(=C/c2c(N)n3cc(C)sc3nc2=O)C=CC1=O,i,i,i,i,i,i
O=C(/C=C\Nc1ccc(Br)cc1)c1cccnc1,i,i,i,i,i,i
COc1ccc(OC)c(NC(=S)N2CCN(C/C=C/c3ccccc3)CC2)c1,i,i,i,i,i,i
